# Results taken from PubChem BioAssay AID588827 (Broad Institute, 2011).
# Among all 2,400 compounds or so, about 20 (0.8%) were called active. Not shown: some 19% with an inconclusive outcome. These entries were drawn from the full list. Entries with a potency or affinity are not part of this list. A number with no mark means an inactive call.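 How the source made its calls: active means fitted half-maximal concentration for signal decrease at or below twice the top tested dose, in every repeat run; inconclusive means repeat runs disagree, or flat partial inhibition, or poor fit; inactive means all runs flat, wrong-direction or potency beyond limit.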
# Assay: decrease of heat-induced HSF-1 GFP reporter, dose response, NIH3T3 R4 cells, GFP/RFP, cherry-pick, set 4 (AID 588827);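 further: 0% = neutral control wells and -100% = didemnin B at 400 nM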
# Details: NIH3T3 R4 HSF-1 GFP reporter, heat shock, 48 h; series mostly up to 19.5 µM; activity change, negative = inhibition: at the top concentration
row,SMILES,"activity change, negative = inhibition"
1,Nc1ncnc2oc(-c3ccco3)c(-c3ccco3)c12,-24.9%
2,CCN1CC2([N+](=O)[O-])C=CC(=O)C([N+](=O)[O-])(C1)C2CC(=O)c1ccccc1 (stereo not given),-27.8%
3,CCOC(=O)c1c(N)sc2c(O)c(Br)ccc12,-15.5%
4,Cc1[nH]c2ccccc2c1/C=C/c1nc2ccccc2c(=O)n1-c1cccc([N+](=O)[O-])c1,-7.65%
5,O=C(c1ccc([N+](=O)[O-])s1)N1CCN(c2cccc(Cl)c2)CC1,-14.1%
6,O=C(O)c1cccc(COc2ccc3c(c2)CCC3)c1,19.3%
7,CC(C)c1ccc(-c2nc3ccccc3s2)cc1,-15.1%
8,CC1=Nc2ccc(C)c3nc(C)cc(c23)N1c1ccc(C)cc1,-23.6%
9,N#Cc1cc2c(nc1SCC(=O)N1CCOCC1)CCCCC2,-3.19%
10,COc1ccc(/C=C/C(=O)Oc2ccc(/C=N/NC(=O)COc3c(C)cccc3C)cc2)cc1,-5.78%
11,CCN(c1ccccc1)S(=O)(=O)c1cnc[nH]1,21.3%
12,COc1ccccc1N=Nc1ccc(O)c2ncccc12,-0.842%
13,COc1cccc(NC(=O)Nc2nnc(Cc3ccccc3F)s2)c1,-18.8%
14,COc1ccccc1C(=O)NCCC(=O)NNC(=O)Cn1ccc(C(F)(F)F)n1,-21.8%
15,Nc1nc(Cl)nc2ccc(Br)cc12,-19%
16,CCN1CCN(/C=N/c2nc3c(s2)CCCC3)CC1,-11.3%
17,Cn1c(=O)c2c(nc(Oc3cccc(O)c3)n2C)n(C)c1=O,-12.2%
18,Cc1ccc(NC(=O)CCN2C(=O)C3CCCCC3C2=O)cc1[N+](=O)[O-] (stereo not given),28.3%
19,O=C(CCCCCn1c(=S)[nH]c2cc3c(cc2c1=O)OCO3)N1CCN(C(=O)c2ccco2)CC1,-18.7%
20,CCCCOc1ccc(N=Cc2ccc[nH]2)cc1,-5.17%
21,CCOc1ccc(-c2nc(CSCC(=O)N3CCN(c4cccc(OC)c4)CC3)c(C)o2)cc1,-28.1%
22,O=C(NCCN1CCCCC1)Nc1ccccc1Cl,-21.1%
23,CCC1CCCCN1CCCNC(=O)CSc1nc2nc(C)c(Cc3ccc(C)cc3)c(C)n2n1 (stereo not given),7.1%
24,O=C(Nc1ccc2c(c1)ncn2C1CCCCC1)c1ccco1,-27%
25,CC(C)(C)c1ccc(C(=O)NC(=S)Nc2nc3c(s2)CCCC3)cc1,-26.4%
26,N#Cc1nc(-c2ccco2)oc1N1CCN(Cc2ccccc2)CC1,-1.82%
27,COc1ccc(S(=O)(=O)/C(C#N)=C/Nc2cccc(OC)c2)cc1,-13.2%
28,CCCC[C@@H]1C[C@H]1[C@@H](NC(=O)c1ccco1)c1ccc(Cl)cc1,-16.9%

row,SMILES,"activity change, negative = inhibition"
1,Cc1ccc(C(=O)Nc2cccc(C(F)(F)F)c2)cc1NC(=O)c1ccno1,2.88%
2,Fc1ccc(CO/N=C/C2=C(Cl)c3ccccc3CC2)cc1,-14.4%
3,COc1ccc(-n2c(C)c(C(C)=O)c(C(C)=O)c2C)cc1,-21.1%
4,CSc1ncccc1C(=O)N1CCCC(N2CCN(c3ccccc3F)CC2)C1 (stereo not given),6.57%
5,CC(=O)N/C(=N\c1nc(C)cc(C)n1)Nc1ccc2ccccc2c1,-10.8%
6,Cc1ccc(/C=C(\NC(=O)c2ccccc2)C(=O)N2CCCC2C(=O)O)cc1 (stereo not given),-6.42%
7,COc1ccc(NC(=S)Nc2ccc(C)c(S(=O)(=O)N3CCCCC3)c2)cc1,-33.6%
8,Oc1ccccc1CNc1ccc(OC(F)(F)F)cc1,-21.3%
9,CCOc1c2ccc(C(=O)NCc3ccccc3OC)cc2nn1CC,-2.38%
10,CC(O/N=C\c1ccccc1O)C(=O)Nc1ccccc1C(=O)N1CCOCC1 (stereo not given),4.38%
11,COc1cccc(N(C(=O)c2cccs2)c2nc3ccccc3s2)c1,-7.54%
12,CCOc1cc(C#N)c(NC(=O)c2cccnc2Cl)cc1OCC,-7.83%
13,C=CCSc1nc2ccccc2n1C(=O)/C=C/c1cc(OC)c(OC)c(OC)c1,2.52%
14,O=C(Nc1ccc(N2CCCCC2)cc1)c1ccccn1,14.8%
15,Cc1cc(C)c(N=C2SCC(=O)N2Cc2ccco2)c(C)c1,13.7%
16,O=C(NC(=O)c1cccc(F)c1)OC[C@@H]1CCCN2CCCC[C@H]12,-8.55%
17,CCCCN(C(=O)COc1ccc(C)cc1OC)c1c(N)n(CCC)c(=O)[nH]c1=O,-8.36%
18,Cc1cc(C)c2c(c1)/C(=N/NS(=O)(=O)c1ccc(Br)cc1)CCC2,-11.3%
19,Cc1ccc(N(C)C(=O)CN(C)S(=O)(=O)c2ccc3c(c2)n(C)c(=O)c(=O)n3C)cc1,-5.74%
20,CCC(=O)Nc1cc2nn(-c3ccc(C)cc3)nc2cc1C,-26.2%
21,O=C1C(Cc2ccccc2)Nc2ncnc(N3CCN(c4ccccc4)CC3)c2N1Cc1ccccc1 (stereo not given),-9.33%
22,O=C(CSC(=S)N1CCCCC1)Nc1ncc2c(n1)CCCC2=O,-1.31%
23,N#Cc1c(SCC(=O)Nc2nccs2)nc2c(c1-c1ccco1)CCCC2,31.6%
24,CCN1C(=O)[C@H]2[C@@H](c3ccc(C)cc3)N3C(=O)N(c4ccc(C)cc4)C(=O)[C@@]3(C)[C@H]2C1=O,14.5%
25,CC(C)Cc1csc(NC(=O)c2ccc(F)cc2)c1C(=O)O,-14.2%
26,CCOC(=O)c1ccc(NC(=S)NC(=O)C2CCCC2)cc1,-32%
27,CCOC(=O)c1ccc(Nc2ncnc3nc[nH]c23)cc1,1.84%
